Potency and outcome data for seven compounds are collected here from PubChem BioAssay (NCATS).

Results filed as inconclusive are left out. More than one record can exist for a structure, and the calls need not agree. The source made the active and inactive calls. Unless noted, the call rests on the fitted dose curve; in most records, active means well fitted curve in the direction sought with a large enough effect; inconclusive means small, poorly fitted or top-dose-only effect, or another doubt; inactive means no such curve, though single readings can be large; an effect the other way counts as inactive or inconclusive.

Assay [1] deals with Ubiquitin carboxyl-terminal hydrolase 2 (Homo sapiens) (UniProt O75604). Kind of assay: qHTS Validation Assay for Inhibitors of Ubiquitin-specific Protease USP2a Using CHOP2 as the Reporter (AID 463106). The procedure, abridged: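 Inhibition is expressed relative to NEM as the full-inhibition control, with concentration-response curves classed by fit quality, magnitude and activity. Enzyme (USP2 core, 10nM) meets 25nM Ub-CHOP2 after compound preincubation; readings are taken at 60min.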
Chain of Ubiquitin carboxyl-terminal hydrolase 2 (Homo sapiens) (O75604 whole entry, looked up): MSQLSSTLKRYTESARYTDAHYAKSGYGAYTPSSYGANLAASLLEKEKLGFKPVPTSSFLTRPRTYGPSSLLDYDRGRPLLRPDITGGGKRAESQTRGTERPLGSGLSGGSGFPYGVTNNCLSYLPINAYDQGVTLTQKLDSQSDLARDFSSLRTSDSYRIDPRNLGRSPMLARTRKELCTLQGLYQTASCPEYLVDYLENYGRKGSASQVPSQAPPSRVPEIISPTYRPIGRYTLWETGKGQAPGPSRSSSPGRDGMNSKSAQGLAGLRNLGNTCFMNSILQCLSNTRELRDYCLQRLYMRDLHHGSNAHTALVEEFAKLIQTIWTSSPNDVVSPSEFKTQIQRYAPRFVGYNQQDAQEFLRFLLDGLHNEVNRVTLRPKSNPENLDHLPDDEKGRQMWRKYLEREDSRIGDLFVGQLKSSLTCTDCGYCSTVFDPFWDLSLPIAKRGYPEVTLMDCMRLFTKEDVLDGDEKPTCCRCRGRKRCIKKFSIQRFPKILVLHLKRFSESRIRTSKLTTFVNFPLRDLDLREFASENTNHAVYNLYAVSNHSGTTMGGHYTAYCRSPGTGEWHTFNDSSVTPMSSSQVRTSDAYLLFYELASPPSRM

In assay [2] the target is DNA polymerase III PolC-type (Bacillus subtilis (strain 168)) (UniProt P13267). Kind of assay: qHTS Validation Assay for the Inhibitors of DNA Replication in Gram-Positive Bacteria (AID 485295).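 Further: PicoGreen fluorescence of double-stranded DNA made on primed circular M13 template; series mostly up to about 57 µM.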 In outline: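 Reconstituted B. subtilis Pol III holoenzyme (PolC, beta clamp, SSB, primase) preincubated with compound, then M13Gori single-stranded circular template with dNTPs/NTPs added; room temperature reaction. Stopped with EDTA/PicoGreen; dsDNA fluorescence read, EDTA as full-inhibition control.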

Assay [3] can be described thus: qHTS Validation Assay to Find Inhibitors of Chronic Active B-Cell Receptor Signaling (AID 485345; active means well fitted curve in the direction sought with a large enough effect in the main read-out, with a control signal flat, not every such curve was filed as active; further: potency means the concentration at half of the fitted maximal effect). In outline: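 TMD8 ABC-DLBCL cells with dox-inducible green luciferase–IκBα fusion and red native luciferase; compounds 46 uM–3 nM, 4 h at 37C with doxycycline in 0.5% FBS IMDM. Green/red ratio normalized to basal and 10 uM MG-132.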
For assay [4], the target named is Beta-2 adrenergic receptor (Homo sapiens) (UniProt P07550). Description: qHTS validation assay of beta-arrestin-biased ligands of beta2-adrenergic receptor (AID 485366). The procedure, abridged:
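Agonism was measured as beta-arrestin recruitment to recombinant beta2-AR, releasing tTA to drive luciferase. Cells were exposed for 18 hr at 37 degrees C to a series up to 46 microM. %Activity from corrected luminescence gave concentration-response curves.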

The target in assay [5] is Thioredoxin reductase 1, cytoplasmic (Rattus norvegicus) (UniProt O89049). Description: qHTS Assay for Substrates of Mammalian Selenoprotein Thioredoxin Reductase 1 (TrxR1) (AID 488772).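 Further: series mostly up to about 57 µM; a drop in NADPH fluorescence below the no-compound background marks a TrxR1 substrate.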 The procedure, abridged:
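In this dual-purpose format, potential substrates are identified from the first fluorescence read after selenite addition, not from the 8-minute delta. Rat enzyme is preincubated with NADPH and then with compound at ~22 deg C.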

Assay [6] has the same target. Kind of assay: qHTS Assay for Inhibitors of Mammalian Selenoprotein Thioredoxin Reductase 1 (TrxR1) (AID 488773).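 Further: drop in NADPH fluorescence over an 8 min run after selenite addition; series mostly up to about 57 µM; nearly all actives have a fitted effect of over 40% in size.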 Particulars: Potency: inhibition. In outline:
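Inhibition is scored from the loss of NADPH fluorescence between first and last reads of an 8-min kinetic run. Selenite (400 uM) was the substrate, added after 15 min compound preincubation at room temperature.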

Assay [7] addresses Flap endonuclease 1 (Homo sapiens) (UniProt P39748). Kind of assay: qHTS Validation Assay for the Inhibitors of Human Flap endonuclease 1 (FEN1) (AID 488816). The procedure, abridged:
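Steps: add FEN1 (10 nM reagent) or buffer only; pin compounds; hold 15 min at room temperature; start with substrate, 50 nM final; read at 0 and 15 min; correct, normalize and fit a four-parameter Hill curve.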

The target of assay [8] is M-phase phosphoprotein 8 (Homo sapiens) (UniProt Q99549). Kind of assay: qHTS Validation Assay for Inhibitors for MPP8 Chromodomain Interactions with Methylated Histone Tails (AID 488949). Further: nearly all actives have a fitted effect of over 55% in size. Further: potency means the concentration at half of the fitted maximal effect. In outline: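 MPP8 (50 nM) was pre-bound to 50 nM biotinylated H3(1-18)K9me3 peptide in PBS pH 7.4 with 0.01% Tween-20. Compounds were then added for 30 min at room temperature, and complex disruption was read by AlphaScreen with streptavidin donor and nickel-chelate acceptor beads.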
Chain of M-phase phosphoprotein 8 (Homo sapiens) (Q99549 whole entry, looked up): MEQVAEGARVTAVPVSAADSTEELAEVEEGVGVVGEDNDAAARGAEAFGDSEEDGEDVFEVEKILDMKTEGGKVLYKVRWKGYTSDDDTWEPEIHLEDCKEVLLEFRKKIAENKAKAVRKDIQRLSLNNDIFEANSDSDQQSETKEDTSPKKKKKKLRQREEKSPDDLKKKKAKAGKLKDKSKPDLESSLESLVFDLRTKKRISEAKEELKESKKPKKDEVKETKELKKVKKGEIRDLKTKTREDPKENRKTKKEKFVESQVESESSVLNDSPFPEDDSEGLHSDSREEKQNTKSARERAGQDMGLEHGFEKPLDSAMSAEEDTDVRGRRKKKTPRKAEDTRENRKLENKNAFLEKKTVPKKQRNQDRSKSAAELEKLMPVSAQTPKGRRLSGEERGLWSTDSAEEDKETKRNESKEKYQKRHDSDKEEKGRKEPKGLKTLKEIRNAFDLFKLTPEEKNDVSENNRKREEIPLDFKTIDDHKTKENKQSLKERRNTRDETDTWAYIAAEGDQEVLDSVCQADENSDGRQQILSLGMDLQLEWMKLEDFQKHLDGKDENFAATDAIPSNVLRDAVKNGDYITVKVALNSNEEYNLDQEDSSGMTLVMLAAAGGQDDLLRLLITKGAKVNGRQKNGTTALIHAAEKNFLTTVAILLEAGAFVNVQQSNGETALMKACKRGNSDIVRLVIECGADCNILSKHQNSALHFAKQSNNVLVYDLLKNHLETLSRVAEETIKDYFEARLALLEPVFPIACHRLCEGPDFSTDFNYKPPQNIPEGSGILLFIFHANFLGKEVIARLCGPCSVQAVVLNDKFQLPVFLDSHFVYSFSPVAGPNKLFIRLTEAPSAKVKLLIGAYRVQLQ

In assay [9] the target is Chromobox protein homolog 1 (Homo sapiens) (UniProt P83916). Description: qHTS Validation Assay for Inhibitors of HP1-beta Chromodomain Interactions with Methylated Histone Tails (AID 488953). Further: nearly all actives have a fitted effect of over 50% in size. Further: potency means the concentration at half of the fitted maximal effect. In outline:
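Disruption of preformed HP1-beta:H3K9me3 peptide complexes (both 50 nM, PBS pH 7.4 with 0.01% Tween-20) is measured by AlphaScreen after 30 min compound exposure at room temperature, using streptavidin donor and nickel chelate acceptor beads at 10 ug/mL final.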

Assay [10] deals with Methanococcus maripaludis chaperonin (MmCpn) (UniProt Q6LX38). Kind of assay: High-Throughput Screening for Modulators of Cytosolic Chaperonin Activity: MmCpn Primary Screen (AID 488978).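 Further: 50 nM MmCpn enzyme hydrolysing 30 µM ATP at 37 °C.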 In outline:
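MmCpn at 50 nM final was preincubated 5 min at RT with compound. ATP was then added at 30 uM final for 10 min at 37 C. ADP formed was detected by Transcreener HTRF (665/590 nm).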

Assay [11] addresses D(1A) dopamine receptor (Homo sapiens) (UniProt P21728). Kind of assay: HTS Assay for Allosteric Agonists of the Human D1 Dopamine Receptor: Primary Screen for Agonists (AID 488981). Further: potency means the concentration at half of the fitted maximal effect. In outline:
(§1)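 Tetracycline-induced HEK293 T-REx cells force-coupled to calcium signalling were incubated overnight at 30 C and dye-loaded at room temperature. Calcium flux over 180 s after compound addition flagged agonists; a further 180 s read after EC20 dopamine flagged potentiators.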

Assay [12] shares this target. Kind of assay: HTS Assay for Allosteric Agonists of the Human D1 Dopamine Receptor: Primary Screen for Antagonists (AID 488983).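 Further: calcium flux response to an EC80 dopamine challenge measured with no-wash dye; nearly all actives have a fitted effect of over 65% in size.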 In outline:
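Kinetic fluorescence at 1 cycle/sec tracked intracellular calcium in force-coupled, tetracycline-inducible HEK293 T-REx D1 cells. Loss of response to an EC80 dopamine dose, given 180 s after compound, marked antagonists.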

Assay [13] can be described thus: Quantitative high throughput screen for delayed death inhibitors of the malarial parasite plastid, 96 hour incubation (AID 488745). Further: nearly all actives have a fitted effect of over 70% in size. Further: potency means the concentration at half of the fitted maximal effect. In outline:
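Readout is firefly luciferase luminescence from an integrated reporter in P. falciparum; lower signal marks inhibited growth. Cultures at 2% hematocrit and 0.1% parasitemia were treated with compound across two generations (96 h, 37 C, 5% CO2).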

Assay [14] is described as follows: Quantitative high throughput screen for delayed death inhibitors of the malarial parasite plastid, 48 hour incubation (AID 488752). Further: nearly all actives have a fitted effect of over 65% in size. Further: potency means the concentration at half of the fitted maximal effect. In outline:
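First, compound was pinned into RPMI 1640 medium containing 0.5% Albumax. Next, reporter-parasite-infected erythrocytes were added to 2% hematocrit and 0.1% parasitemia. After 48 h at 37 C under 5% CO2, luciferase detection reagent was added and luminescence read.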

Assay [15] concerns the target Thyrotropin receptor (Homo sapiens) (UniProt P16473). Description: qHTS Assay for Antagonists of the Thyroid Stimulating Hormone Receptor (AID 488980). Further: series mostly up to about 58 µM. In outline: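 TSHR-transfected HEK293 cells (2000/well) in HEPES-buffered HBSS with 70 uM RO 20-1724 were stimulated with 4 nM TSH (EC80, final) in the presence of compound. cAMP was measured by HTRF competition after lysis and 30 min at RT.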

Assay [16] has as its target ATP-dependent 6-phosphofructokinase (Trypanosoma brucei brucei) (UniProt O15648). Kind of assay: qHTS Validation Assay to Find Inhibitors of T. brucei phosphofructokinase (AID 485368). In outline:
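ADP-Glo luminescence, two-step: residual ATP depleted, then ADP converted to ATP for luciferase. Enzyme 1.25 nM, F6P 0.5 mM, ATP 0.1 mM, pH 8.0 TEA buffer, 45 min RT. Curves fitted and classed by quality and efficacy.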

Assay [17] has as its target D(1A) dopamine receptor (Homo sapiens) (UniProt P21728). Kind of assay: HTS Assay for Allosteric Agonists of the Human D1 Dopamine Receptor: Primary Screen for Potentiators (AID 488982). Further: potency means the concentration at half of the fitted maximal effect. In outline: as §1
The target of assay [18] is Transient receptor potential cation channel subfamily V member 1 (Homo sapiens) (UniProt Q8NER1). Description: HTS Assay for Compounds that Act as Enhancers of the Vanilloid Receptor 1 (AID 488979). In outline: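 TRPV1-expressing cells loaded with Fluo-8 calcium dye; compounds added and calcium influx read kinetically for 3 min (agonist phase), then capsaicin at EC20 added and read 2 min more for enhancement. Fluorescence ex 480/em 520 nm.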
Chain of Transient receptor potential cation channel subfamily V member 1 (Homo sapiens) (Q8NER1 whole entry, looked up): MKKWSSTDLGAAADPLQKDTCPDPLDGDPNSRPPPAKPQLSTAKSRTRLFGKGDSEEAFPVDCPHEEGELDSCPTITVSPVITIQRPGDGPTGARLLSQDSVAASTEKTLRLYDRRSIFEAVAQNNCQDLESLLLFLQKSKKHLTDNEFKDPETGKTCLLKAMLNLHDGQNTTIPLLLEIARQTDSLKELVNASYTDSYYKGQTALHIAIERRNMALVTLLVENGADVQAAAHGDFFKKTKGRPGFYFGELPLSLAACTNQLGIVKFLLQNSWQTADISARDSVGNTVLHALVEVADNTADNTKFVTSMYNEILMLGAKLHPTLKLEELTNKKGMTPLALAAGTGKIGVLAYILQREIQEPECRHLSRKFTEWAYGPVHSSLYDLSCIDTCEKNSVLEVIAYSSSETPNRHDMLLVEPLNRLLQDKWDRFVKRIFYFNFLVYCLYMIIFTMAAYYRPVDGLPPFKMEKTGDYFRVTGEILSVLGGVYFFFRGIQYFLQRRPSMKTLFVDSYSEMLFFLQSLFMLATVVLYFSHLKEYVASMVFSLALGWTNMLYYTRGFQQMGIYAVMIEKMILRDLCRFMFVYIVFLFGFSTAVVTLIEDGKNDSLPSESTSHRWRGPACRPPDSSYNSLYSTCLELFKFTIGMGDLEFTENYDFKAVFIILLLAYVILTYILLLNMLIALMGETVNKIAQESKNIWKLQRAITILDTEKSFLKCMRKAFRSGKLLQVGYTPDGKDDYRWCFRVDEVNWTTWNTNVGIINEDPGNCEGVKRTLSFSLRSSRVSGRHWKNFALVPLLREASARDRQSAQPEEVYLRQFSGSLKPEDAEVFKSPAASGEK

Chain of Thyrotropin receptor (Homo sapiens) (P16473 whole entry, looked up): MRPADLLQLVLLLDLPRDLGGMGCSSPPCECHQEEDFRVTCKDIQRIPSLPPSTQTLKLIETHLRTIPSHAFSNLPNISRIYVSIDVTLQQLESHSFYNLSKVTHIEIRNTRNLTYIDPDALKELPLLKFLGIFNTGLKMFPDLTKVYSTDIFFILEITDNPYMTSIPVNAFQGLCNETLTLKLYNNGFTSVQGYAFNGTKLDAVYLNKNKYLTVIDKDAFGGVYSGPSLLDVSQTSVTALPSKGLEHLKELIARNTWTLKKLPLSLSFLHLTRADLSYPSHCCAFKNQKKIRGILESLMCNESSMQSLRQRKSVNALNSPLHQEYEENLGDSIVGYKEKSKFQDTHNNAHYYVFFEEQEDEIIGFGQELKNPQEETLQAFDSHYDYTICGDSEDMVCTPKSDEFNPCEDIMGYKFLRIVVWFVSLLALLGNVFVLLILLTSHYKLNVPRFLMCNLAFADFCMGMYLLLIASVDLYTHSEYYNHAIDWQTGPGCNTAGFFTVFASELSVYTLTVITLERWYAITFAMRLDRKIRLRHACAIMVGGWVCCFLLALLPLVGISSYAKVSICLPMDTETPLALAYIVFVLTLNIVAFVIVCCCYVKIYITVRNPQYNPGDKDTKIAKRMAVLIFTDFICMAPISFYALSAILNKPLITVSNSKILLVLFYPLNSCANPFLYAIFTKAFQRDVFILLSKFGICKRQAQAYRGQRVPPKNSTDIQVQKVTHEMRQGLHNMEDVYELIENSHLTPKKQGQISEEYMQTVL
Chain of Methanococcus maripaludis chaperonin (MmCpn) (Q6LX38 1-543): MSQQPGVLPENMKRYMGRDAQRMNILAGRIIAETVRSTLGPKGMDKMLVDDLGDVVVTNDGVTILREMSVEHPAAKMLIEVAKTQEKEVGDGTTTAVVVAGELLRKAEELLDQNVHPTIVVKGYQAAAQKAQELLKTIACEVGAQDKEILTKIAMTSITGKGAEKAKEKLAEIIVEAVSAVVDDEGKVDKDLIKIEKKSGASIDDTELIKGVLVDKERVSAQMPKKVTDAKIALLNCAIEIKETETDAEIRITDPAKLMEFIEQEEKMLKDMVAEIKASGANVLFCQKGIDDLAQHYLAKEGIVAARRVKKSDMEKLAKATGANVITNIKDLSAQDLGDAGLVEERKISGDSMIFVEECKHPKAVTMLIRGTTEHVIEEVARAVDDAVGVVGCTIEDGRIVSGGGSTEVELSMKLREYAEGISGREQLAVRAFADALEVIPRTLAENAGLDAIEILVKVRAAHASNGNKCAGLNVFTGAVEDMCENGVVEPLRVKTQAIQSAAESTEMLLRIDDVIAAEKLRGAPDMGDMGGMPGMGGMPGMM
Chain of D(1A) dopamine receptor (Homo sapiens) (P21728 whole entry, looked up): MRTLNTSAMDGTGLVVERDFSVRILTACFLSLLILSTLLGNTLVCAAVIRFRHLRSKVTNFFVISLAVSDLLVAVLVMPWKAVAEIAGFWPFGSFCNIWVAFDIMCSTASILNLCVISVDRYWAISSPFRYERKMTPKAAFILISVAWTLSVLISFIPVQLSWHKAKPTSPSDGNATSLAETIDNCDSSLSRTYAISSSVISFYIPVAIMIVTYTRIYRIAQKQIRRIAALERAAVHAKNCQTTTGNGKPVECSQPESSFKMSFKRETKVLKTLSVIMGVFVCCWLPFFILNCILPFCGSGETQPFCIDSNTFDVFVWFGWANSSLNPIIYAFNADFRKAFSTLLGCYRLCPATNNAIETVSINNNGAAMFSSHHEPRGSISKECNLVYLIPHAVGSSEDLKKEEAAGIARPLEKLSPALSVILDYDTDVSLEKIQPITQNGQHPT
Chain of Thioredoxin reductase 1, cytoplasmic (Rattus norvegicus) (O89049 whole entry, looked up): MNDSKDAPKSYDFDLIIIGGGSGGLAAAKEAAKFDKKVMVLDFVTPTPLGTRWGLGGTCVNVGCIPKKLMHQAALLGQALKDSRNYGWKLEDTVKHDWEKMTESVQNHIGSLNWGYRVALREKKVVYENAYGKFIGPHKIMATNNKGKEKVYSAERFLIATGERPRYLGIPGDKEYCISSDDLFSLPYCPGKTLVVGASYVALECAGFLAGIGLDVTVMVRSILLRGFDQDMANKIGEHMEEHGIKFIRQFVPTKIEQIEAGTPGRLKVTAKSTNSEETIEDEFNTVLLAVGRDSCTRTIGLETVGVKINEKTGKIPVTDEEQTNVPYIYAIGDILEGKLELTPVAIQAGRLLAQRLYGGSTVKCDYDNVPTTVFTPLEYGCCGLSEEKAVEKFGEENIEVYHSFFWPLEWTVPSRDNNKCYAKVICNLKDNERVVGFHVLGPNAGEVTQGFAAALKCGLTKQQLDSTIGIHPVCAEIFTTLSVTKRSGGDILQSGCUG
Chain of Beta-2 adrenergic receptor (Homo sapiens) (P07550 whole entry, looked up): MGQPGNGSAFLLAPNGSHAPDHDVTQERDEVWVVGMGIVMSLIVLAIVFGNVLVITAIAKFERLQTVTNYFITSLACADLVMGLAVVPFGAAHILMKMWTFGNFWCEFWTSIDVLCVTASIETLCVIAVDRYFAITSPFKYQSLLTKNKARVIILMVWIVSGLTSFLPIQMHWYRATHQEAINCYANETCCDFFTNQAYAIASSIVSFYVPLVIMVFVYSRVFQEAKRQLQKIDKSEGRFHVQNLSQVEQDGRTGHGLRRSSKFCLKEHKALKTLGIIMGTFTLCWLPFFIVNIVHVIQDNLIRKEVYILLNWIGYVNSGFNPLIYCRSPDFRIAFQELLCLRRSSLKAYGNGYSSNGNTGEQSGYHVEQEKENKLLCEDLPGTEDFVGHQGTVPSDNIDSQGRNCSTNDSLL

Take `O=C(c1ccc(OCCN2CCCCC2)cc1)c1c(-c2ccc(O)cc2)sc2cc(O)ccc12`: the Potency entry in [1], in [2], in assay [6], in assay [7], in assay [11] and in [12] was “inactive” in each case. Further, the figures for the Potency in assay [3], in [8] and in [9] were 20.6 µM (active), 20 µM (active) and 31.6 µM (active), respectively. Also, the outcome in assay [4], in assay [5] and in assay [10] was inactive.

With `O=C(CCCN1CCC(O)(c2ccc(Cl)cc2)CC1)c1ccc(F)cc1`, the Potency entry in [1], in assay [2] and in assay [3] was “inactive” throughout. For the same compound, the compound was called inactive in assay [4], in [5], in [10] and in assay [15]. For the same compound, the Potency was 7.38 µM (active) in assay [13] and 10.4 µM (active) in [14].

Consider `CN(C)C(=O)C(CCN1CCC(O)(c2ccc(Cl)cc2)CC1)(c1ccccc1)c1ccccc1`, for which the Potency entry in [1], in assay [2], in assay [16], in [6], in assay [11] and in assay [17] was “inactive” each time. Besides, in assay [12], the Potency entry was “inactive”. Moreover, the compound was called inactive in assay [4], in assay [5] and in [10].

For `N[C@@H](Cc1c[nH]c2ccc(O)cc12)C(=O)O`, the Potency result in assay [1], in assay [2], in [7], in assay [8], in assay [9] and in assay [11] was “inactive” throughout. Further, the Potency result in assay [17] and in [12] was “inactive” each time. Besides, the compound was classed as inactive in assay [4], in assay [5], in [10], in assay [18] and in [15].

Regarding `OCCN(CCO)c1nc(N2CCCCC2)c2nc(N(CCO)CCO)nc(N3CCCCC3)c2n1`, the Potency entry in assay [2], in assay [16], in assay [6], in [7], in assay [8] and in assay [9] was “inactive” throughout. The outcome in [4], in assay [5] and in assay [10] was inactive. Also, the Potency is 10.4 µM (active) in assay [13], 10 µM (active) in assay [11] and 2.91 µM (active) in assay [17].

As for `Cn1c(=O)c2c(ncn2C)n(C)c1=O`, the Potency entry in assay [1], in [2], in assay [3], in assay [13], in [14] and in assay [6] was “inactive” in each case. In addition, the Potency result in [8], in assay [9], in assay [11], in assay [17] and in assay [12] was “inactive” each time. Also, the compound was classed as inactive in assay [4], in [5], in [10] and in assay [18].

For the compound `CC(C)(Oc1ccc(C2CC2(Cl)Cl)cc1)C(=O)O` (configuration not stated), the Potency result in [1], in assay [2], in assay [3], in [13], in assay [6] and in assay [7] was “inactive” in each case. Besides, the Potency entry in assay [9], in assay [11], in [17] and in assay [12] was “inactive” in each case. The result in [4], in assay [5], in [10], in assay [18] and in [15] was inactive. In [8], the Potency is 39.8 µM (active) and inactive.
